Laboratory results reported in the supplement of paper PMC5662767.
Structures can show the parent of a compound that is named as a salt.

System: Drosophila S2 cl14 SmoIP sensor cells
Assay: normalized SmoIP GFP fluorescence (untreated unstimulated = 0%, untreated Hh-stimulated = 100%); higher = more Smo activation sensor fluorescence
Conditions: compound concentration: 2 uM, 24 h
[1] = stimulation: Hh conditioned medium (+Hh)
[2] = stimulation: mock conditioned medium (-Hh)
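Note: flow cytometry read-out as median GFP intensity of gated cells, compounds added 30 min before Hh-conditioned or mock medium, mock-treated cells serving as unstimulated baseline.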

SMILES | normalized SmoIP GFP fluorescence [1] | normalized SmoIP GFP fluorescence [2]
CN1CCC(=C2c3ccccc3CCc3cccnc32)CC1 [azatadine-dimaleate] | 114% | 4.79%
NC(=O)N1CCC(CC(=O)N2CCC(C3c4ncc(Br)cc4CCc4cc(Cl)cc(Br)c43)CC2)CC1 (stereo not drawn) | 127% | 10.1%
O=C(Nc1ccncc1)c1cc([N+](=O)[O-])ccc1Cl | 114% | -2.82%
CN(C)Cc1cccc(N=C(c2ccccc2)c2c(O)[nH]c3cc(C(=O)N(C)C)ccc23)c1 | 86.4% | -3.71%
Nc1ccccc1NC(=O)c1ccc(CNC(=O)OCc2cccnc2)cc1 | 203% | 6.74%
CNCc1ccc(-c2cc(-c3nc(-c4ccc(S(=O)(=O)C(C)C)cc4)cnc3N)on2)cc1 | 123% | 28.9%
CN1CCN2c3ccccc3Cc3ccccc3C2C1 (stereo not drawn) [Mianserin-hydrochloride] | 115% | 4.04%
CCc1nc(N)nc(N)c1-c1ccc(Cl)cc1 [Pyrimethamine] | 101% | 0.702%
CNC(=O)c1nn(C)c2c1C(C)(C)Cc1cnc(Nc3ccc(N4CCN(C)CC4)cc3)nc1-2 | 107% | -11.7%
CC1(C)CCC(c2ccc(Cl)cc2)=C(CN2CCN(c3ccc(C(=O)NS(=O)(=O)c4ccc(N[C@H](CCN5CCOCC5)CSc5ccccc5)c(S(=O)(=O)C(F)(F)F)c4)cc3)CC2)C1 | 108% | 20.1%
CNCc1ccc(-c2[nH]c3cc(F)cc4c3c2CCNC4=O)cc1 | 115% | 0.489%
CCOC(=O)CCNc1cc(N2CCc3ccccc3CC2)nc(-c2ccccn2)n1 | 116% | -2.48%
CCCc1nn(C)c2c(=O)[nH]c(-c3cc(S(=O)(=O)N4CCN(C)CC4)ccc3OCC)nc12 [Sildenafil-citrate] | 76.3% | -1.88%
CCOc1nc2cccc(C(=O)O)c2n1Cc1ccc(-c2ccccc2-c2noc(=O)[nH]2)cc1 [azilsartan-tak-536] | 104% | -4.7%
O=C(NC[C@H]1CN(c2ccc(N3CCOCC3=O)cc2)C(=O)O1)c1ccc(Cl)s1 [Rivaroxaban] | 103% | -1.34%
CCCCOc1ccc(CC(=O)NO)cc1 [bufexamac] | 98.6% | -3.05%
C[C@H](NC(=O)/C(C#N)=C/c1cccc(Br)n1)c1ccccc1 | 86.1% | 8.14%
CC(C)(C#N)c1ccc(N2C(=O)OCc3cnc4ccc(-c5cnc6ccccc6c5)cc4c32)cc1 | 148% | 28.4%
O=c1oc2cc(O)ccc2s1 [tioxolone] | 169% | -1.83%
CCCCc1oc2ccccc2c1C(=O)c1cc(I)c(OCCN(CC)CC)c(I)c1 [amiodarone-hcl] | 112% | 1.69%
Cn1cnc(N)c2ncnc1-2 [3-methyladenine] | 111% | -4.89%
O=C(CCCCCN1C(=O)c2cccc3cccc(c23)C1=O)NO [scriptaid] | 163% | 10.9%
CN(C)CCOc1ccc(-c2nc(-c3ccncc3)c(-c3ccc4c(c3)CC/C4=N\O)[nH]2)cc1 | 114% | 4.48%
COCC(=O)NC/C=C/c1ccc2ncnc(Nc3ccc(Oc4ccc(C)nc4)c(C)c3)c2c1 | 71.1% | 2.43%
CN(C)CCC(c1ccc(Cl)cc1)c1ccccn1 (stereo not drawn) [Chlorpheniramine-maleate] | 106% | -12.2%

SMILES | normalized SmoIP GFP fluorescence [1] | normalized SmoIP GFP fluorescence [2]
CC1(C)CCC(CN2CCN(c3ccc(C(=O)NS(=O)(=O)c4ccc(NCC5CCOCC5)c([N+](=O)[O-])c4)c(Oc4cnc5[nH]ccc5c4)c3)CC2)=C(c2ccc(Cl)cc2)C1 | 104% | -2.82%
CNS(=O)(=O)Cc1ccc2[nH]cc(CCN(C)C)c2c1 [Sumatriptan-succinate] | 99.3% | 1.57%
Cc1ccc(C(=O)Nc2ccc(CN3CCN(C)CC3)c(C(F)(F)F)c2)cc1C#Cc1cnc2[nH]ncc2c1 | 104% | 3.88%
CCOC(=O)[C@H](CCc1ccccc1)N[C@@H](C)C(=O)N1Cc2ccccc2C[C@H]1C(=O)O [quinapril-hydrochloride-accupril] | 125% | 2.95%
N#CCNC(=O)c1ccc(-c2ccnc(Nc3ccc(N4CCOCC4)cc3)n2)cc1 | 208% | 53.3%
Nc1nc(N)c2nc(-c3cccc(O)c3)c(-c3cccc(O)c3)nc2n1 | 110% | -5.01%
CC(C)c1cc(C(=O)N2Cc3ccc(CN4CCN(C)CC4)cc3C2)c(O)cc1O | 107% | 13.8%
CN1CCc2c(c3ccccc3n2Cc2ccc(C(=O)NO)cc2)C1 [tubastatin-a-hcl] | 101% | -1.83%
COc1ccc(-c2cc3c(C)nc(N)nc3n([C@H]3CC[C@H](OCCO)CC3)c2=O)cn1 | 87.2% | -29.5%
Cn1c(N2CCCCS2(=O)=O)nc(C(=O)NCc2ccc(F)cc2)c(O)c1=O | 99.7% | -2.42%
CC(C)C[C@H](NC(=O)[C@H](CCc1ccccc1)NC(=O)CN1CCOCC1)C(=O)N[C@@H](Cc1ccccc1)C(=O)N[C@@H](CC(C)C)C(=O)[C@@]1(C)CO1 [carfilzomib-pr-171] | 80.7% | 5.7%
CO[C@@H](C(=O)N1Cc2[nH]nc(NC(=O)c3ccc(N4CCN(C)CC4)cc3)c2C1)c1ccccc1 | 122% | 12.4%
CCCS(=O)(=O)Nc1ccc(F)c(C(=O)c2c[nH]c3ncc(-c4ccc(Cl)cc4)cc23)c1F | 91.2% | 3.72%
C[C@]1(O)C[C@@H](c2nc(-c3ccc4ccc(-c5ccccc5)nc4c3)c3c(N)nccn32)C1 | 108% | -11%
C[C@@H](NCCCc1cccc(C(F)(F)F)c1)c1cccc2ccccc12 [Cinacalcet-hydrochloride] | 104% | 5.98%
NC(=O)c1cnc(N[C@@H]2CCCC[C@@H]2N)nc1Nc1cccc(-n2nccn2)c1 | 166% | 24.4%
N#Cc1ccc2[nH]c(O)c(-c3ccc(CN4CCOCC4)cn3)c2c1 | 108% | -4.35%
CC(C)C[C@H](NC(=O)[C@H]1O[C@@H]1C(=O)O)C(=O)NCCCCN=C(N)N | 129% | -3.72%
CCOC(=O)[C@H](CCc1ccccc1)N[C@@H](C)C(=O)N1CCC[C@H]1C(=O)O [Enalapril-maleate(Vasotec)] | 97.8% | -15.1%
COc1ccc(-c2nc3ccc(C4=NNC(=O)CC4C)cc3[nH]2)cc1 (stereo not drawn) [Pimobendan(Vetmedin)] | 104% | 4.8%
C[C@H](Cn1cnc2c(N)ncnc21)OCP(=O)(O)O [Tenofovir] | 104% | -4.47%
CCCCOc1c(C(=O)c2c(F)cc(C)cc2F)c[nH]c2nncc1-2 | 138% | -11.7%
CN(C)CCCCC(=O)Nc1ccc(NC(=S)NC(=O)c2ccc(C(C)(C)C)cc2)cc1 [tenovin-6] | 112% | 3.49%
Nc1ncnc2c1c(-c1cccc(OCc3ccccc3)c1)cn2C1CC(CN2CCCC2)C1 (stereo not drawn) | 117% | 5.45%
